Screening data from PubChem.
Most compounds without a hit are left out; they make up all but 1.1% or so of the library.
PKA-R2B activ: activates the human PKA-R2B holoenzyme complex; activation, % at 11.4 µM; hit rate 0.079% among 340,000; PKA-R2B holoenzyme dissociation, Cy5-IP20 fluorescence polarization; R2B truncated from residue 108, S112A mutant; 0% DMSO only, 100% 113 µM cGMP; P22694+P31323;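 active = activation above a cutoff set at the mean over all compounds plus 3 SD, cut at about 18% in these data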;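 also: higher means more holoenzyme dissociation and a rise in polarization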
Target sequence (P31323 whole entry, looked up, other chains not shown, the tested form may be a part): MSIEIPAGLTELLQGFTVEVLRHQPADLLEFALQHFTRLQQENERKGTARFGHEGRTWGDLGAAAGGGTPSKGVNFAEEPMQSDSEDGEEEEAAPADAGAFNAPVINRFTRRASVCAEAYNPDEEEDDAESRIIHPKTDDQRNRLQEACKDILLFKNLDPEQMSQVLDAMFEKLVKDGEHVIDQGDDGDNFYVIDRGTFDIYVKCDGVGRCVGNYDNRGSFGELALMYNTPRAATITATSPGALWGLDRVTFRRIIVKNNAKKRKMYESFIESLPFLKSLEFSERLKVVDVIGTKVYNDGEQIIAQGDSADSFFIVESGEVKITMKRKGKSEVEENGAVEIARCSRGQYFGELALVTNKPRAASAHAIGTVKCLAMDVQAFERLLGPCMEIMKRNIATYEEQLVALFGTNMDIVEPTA
PKA-R1A act: activators of PKA-R1A complex; activation, % at 11.4 µM; PKA-R1A dissociation, Cy5-IP20 fluorescence polarization; scaled: DMSO 0%, 113 µM cGMP 100%; P00514+P68181; AID 504707; hit rate 0.083% among 340,000;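 active = percent activation above the mean of all tested compounds plus 3 SD, cut at about 19% in these data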;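 also: higher means more PKAc released from R1A so a rise in polarization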
MsrA act: activates bovine MsrA enzyme. purified bovine MsrA, absorbance read-out. activation, % at 10.6 µM. hit rate 0.3% among 360,000; in the data active = activation above about 7.5%;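 also: 0% = vehicle and 100% = reference activator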
MsrA inhibitor: inhibits bovine methionine sulfoxide reductase A; purified bovine MsrA, absorbance read-out; inhibition, % at 15.5 µM; hit rate 0.75% among 360,000;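 also: 0% = vehicle wells with enzyme and 100% = reference inhibitor wells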
MsrA inh confirm: confirmation of bovine MsrA inhibitors; shares compounds with MsrA inhibitor; purified bovine MsrA, absorbance read-out; inhibition, % at 15.5 µM; hit rate 41% among 2,300; AID 651822;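 also: coupled to thioredoxin reductase with NADPH and selenocystamine and DMSO as substrate; 0% = vehicle only and 100% = full effect of reference inhibitor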
Numbers without * were called inactive. Rule as the data show it, unless noted: active = inhibition above about 4.5%; inactive = the rest.

`CN1CCCCC(NC(=O)c2ccc3ccccc3c2)C1=O` (stereo unspecified) gave MsrA inhibitor 0.
CC(=O)c1cccc(Nc2cc(C)nc3c(C)cc(C)cc23)c1 was read as PKA-R2B activ -3, PKA-R1A act 11, MsrA act -6, MsrA inhibitor 5.9* and MsrA inh confirm 2.
CCCOc1c(OC)cccc1C1CC(=O)Nc2cc3c(cc21)OCO3 (stereo unspecified) was read as PKA-R2B activ -2, PKA-R1A act 3, MsrA act -4, MsrA inhibitor 5.1* and MsrA inh confirm 4.7*.
CCOC(=O)c1cnc(SCC(=O)N2CCOCC2)nc1N was read as PKA-R2B activ -1, PKA-R1A act -2, MsrA act 1 and MsrA inhibitor 1.
Screening COc1ccc(-n2c(SCC(N)=O)nc3sc4c(c3c2=O)CCN(C)C4)cc1 returned PKA-R2B activ 2, PKA-R1A act -4, MsrA act -3, MsrA inhibitor 6.1* and MsrA inh confirm 2.
`CN(C)c1ccc(/C=N/N=C2/SC(CC(=O)O)C(=O)N2c2ccc(O)cc2)cc1` (stereo unspecified) gave PKA-R2B activ 8, PKA-R1A act -2, MsrA act -6, MsrA inhibitor 5.4* and MsrA inh confirm 5.0*.
Nc1ccc(-c2nc3c(Cl)cc(N)cc3[nH]2)cc1 was read as PKA-R2B activ 2, PKA-R1A act -8, MsrA act -5, MsrA inhibitor 5.2* and MsrA inh confirm 4.
Cc1coc2cc3oc(=O)c(CCC(=O)NCc4ccccn4)c(C)c3cc12 was read as PKA-R2B activ 8, PKA-R1A act 7, MsrA act -4 and MsrA inhibitor 1.
Screening NC1=NC(=O)C(Cc2ccc(Br)cc2)S1 (stereo unspecified) returned PKA-R2B activ -5, PKA-R1A act 3, MsrA act -2 and MsrA inhibitor -1.
Screening O=C(N/N=C/C=N/NC(=O)c1ccco1)c1ccco1 returned PKA-R2B activ 0, PKA-R1A act -5, MsrA act -13, MsrA inhibitor 7.6* and MsrA inh confirm 6.1*.
Screening COc1ccc(C(=O)/C=C/Nc2cc(C)on2)cc1 returned PKA-R2B activ 1, PKA-R1A act 5, MsrA act -5, MsrA inhibitor 6.6* and MsrA inh confirm 6.2*.
`COc1cccc(OC)c1C(=O)OCC(=O)NC1CCCCCC1` gave PKA-R2B activ -4, PKA-R1A act -1, MsrA act -3 and MsrA inhibitor -1.
`CN1CCc2c(sc3nc(SCC(=O)NCc4ccco4)n(-c4ccccc4)c(=O)c23)C1` gave PKA-R2B activ 9, PKA-R1A act 3, MsrA act -3, MsrA inhibitor 6.4* and MsrA inh confirm 1.
Screening CCOC(=O)c1cnc2c(ccc3ccccc32)c1Cl returned PKA-R2B activ 4, PKA-R1A act 0, MsrA act -5 and MsrA inhibitor -1.
Screening CC(C)C(=O)Nc1cc(C(F)(F)F)ccc1N1CCOCC1 returned PKA-R2B activ 6, PKA-R1A act -12, MsrA act 0 and MsrA inhibitor 2.
COc1ccc(/C=C/C(=O)NC(=S)NNC(=O)c2cccnc2)cc1OC was read as PKA-R2B activ 1, PKA-R1A act -1, MsrA act -8, MsrA inhibitor 5.6* and MsrA inh confirm 5.6*.
Screening COc1ccc2nc(-c3ccc(N)cc3)[nH]c2c1 returned PKA-R2B activ -6, PKA-R1A act -6, MsrA act -4 and MsrA inhibitor 4.
For COc1ccc(-c2nnc(-c3cccs3)o2)cc1OC the results were PKA-R2B activ -4, PKA-R1A act 5, MsrA act -8, MsrA inhibitor 5.3* and MsrA inh confirm 1.
`O=C(NS(=O)(=O)c1ccccc1[N+](=O)[O-])[C@H]1O[C@@H](n2ccc(=O)[nH]c2=O)[C@H](O)[C@@H]1O` gave MsrA inhibitor -1.
For CCCCOCCCNC(=O)C[C@H]1C[C@@]2(C(=O)OC)C(=C[C@H](C(C)(C)C)O[C@@H]2C)N(Cc2ccc3c(c2)OCO3)C1=O the results were MsrA inhibitor 1.
Screening Cc1ccnc(N2C(=O)c3cccc4c([N+](=O)[O-])ccc(c34)C2=O)c1 returned PKA-R2B activ 3, PKA-R1A act 5, MsrA act 0, MsrA inhibitor 12* and MsrA inh confirm 8.6*.
Screening COc1ccccc1-c1c(C)c(C)nc(N)c1C#N returned PKA-R2B activ -2, PKA-R1A act -2, MsrA act -2 and MsrA inhibitor 2.
`COc1cc2sc(-c3ccc(S(C)(=O)=O)cc3)c(C(=O)NCCCCO)c2cc1OC` gave PKA-R2B activ -4, PKA-R1A act -1, MsrA act -4, MsrA inhibitor 5.5* and MsrA inh confirm 2.
Screening Nc1n[nH]c(N)c1N=Nc1ccc(Cl)cc1 returned PKA-R2B activ -8, PKA-R1A act -1, MsrA act -5, MsrA inhibitor 6.1* and MsrA inh confirm 3.
For O=C1c2ccccc2C(=O)c2c1cccc2N1CCCC1 the results were PKA-R2B activ -6, PKA-R1A act -6, MsrA act 2, MsrA inhibitor 36* and MsrA inh confirm 0.
Screening CC(=O)c1ccc(NC(=O)/C(=C\c2ccco2)NC(=O)c2ccco2)cc1 returned PKA-R2B activ 0, PKA-R1A act 3, MsrA act -7, MsrA inhibitor 5.7* and MsrA inh confirm 5.4*.
`CC(C)c1nn2c(=O)cc(CSc3ccccc3NC(=O)c3ccccc3F)nc2s1` gave PKA-R2B activ 7, PKA-R1A act 4, MsrA act -10 and MsrA inhibitor 1.
For COc1cccc(Nc2nc3cc(OC)ccc3cc2C#N)c1 the results were PKA-R2B activ -1, PKA-R1A act 10, MsrA act -2, MsrA inhibitor 17* and MsrA inh confirm 13*.
COC(=O)[C@]12C[C@H](CC(=O)N3CCN(C(=O)C4CC4)CC3)C(=O)N(CCC3=CCCCC3)C1=C[C@H](C(C)(C)C)O[C@@H]2C was read as MsrA inhibitor -1.
`O=C(Cn1cnc2c(cnn2-c2ccc(F)cc2)c1=O)N1CCN(c2ccccc2F)CC1` gave PKA-R2B activ -2, PKA-R1A act -2, MsrA act -10 and MsrA inhibitor 0.
O=C(NN=Cc1ccc(O)cc1)C(=O)NN=Cc1ccc(O)cc1 was read as PKA-R2B activ 5, PKA-R1A act 4, MsrA act 0, MsrA inhibitor 6.1* and MsrA inh confirm 2.
CN(/N=C/c1ccncc1)c1cnc2ccccc2n1 was read as PKA-R2B activ 4, PKA-R1A act 7, MsrA act -17, MsrA inhibitor 4.7* and MsrA inh confirm 4.
Screening COc1cccc(N2CC(C(=O)Nc3nnc(SCC(=O)Nc4ccc(NC(C)=O)cc4)s3)CC2=O)c1 (stereo unspecified) returned PKA-R2B activ -4, PKA-R1A act 2, MsrA act -4 and MsrA inhibitor -1.
For O=C1NC(=S)N/C1=C/C=C/c1ccccc1 the results were PKA-R2B activ -1, PKA-R1A act -10, MsrA act -4, MsrA inhibitor 4.7* and MsrA inh confirm 3.
For O=C(O)CCCNC(=O)CC1S/C(=N/N=C/c2ccccc2O)NC1=O (stereo unspecified) the results were PKA-R2B activ 4, PKA-R1A act -2, MsrA act -7, MsrA inhibitor 4.8* and MsrA inh confirm 4.
